# Assay results reported in ChEMBL document CHEMBL1157539, “Thousands of chemical starting points for antimalarial lead identification” (Nature, 2010).
# How the values were obtained:
# Type in all cases: functional
# [1] = system: Plasmodium falciparum; test: GSK_TCMDC: Inhibition of Plasmodium falciparum 3D7 in whole red blood cells, using parasite LDH activity as an index of growth. Test compounds present at 2uM
# [2] = system: Plasmodium falciparum; test: GSK_TCMDC: Inhibition of Plasmodium falciparum Dd2 in whole red blood cells, using parasite LDH activity as an index of growth. Test compounds present at 2uM
# [3] = system: HepG2; test: GSK_TCMDC: Percent inhibition of human HepG2 cell line. Test compounds present at 10uM.
Structure (SMILES),Inhibition [1] [%],Inhibition [2] [%],Inhibition [3] [%]
Br.Oc1ccc(CCNCCCCNCCc2ccc(Cl)cc2)cc1O,94,0,33
CC(C)NCc1cccc(-c2ccc(-c3nc4cc(C(F)(F)F)ccc4[nH]3)cc2)c1.O=C(O)C(F)(F)F,99,96,7
Cn1nc(C(F)(F)F)c(-c2ccc(Br)cc2)c1NC(=O)Nc1ccc(F)cc1F,99,99,16
Cc1noc(C)c1-c1cccc(CNCc2cccc(-c3ccc(-c4nc5cccc(C)c5[nH]4)cc3)c2)c1.O=C(O)C(F)(F)F,100,69,24
O=C(Cn1c(SCc2cccc(F)c2F)cc(=O)c2ccccc21)N(Cc1ccc(-c2ccc(C(F)(F)F)cc2)cc1)C1CCN(CCO)CC1,89,81,50
CN(C)c1ccc(C(c2ccc(N(C)C)cc2)c2cc([N+](=O)[O-])ccc2Cl)cc1,96,67,0
Br.CC1(C)N=C(N)N=C(N)N1OCc1cccc(C#N)c1,94,2,57
O=C(/C=C/c1ccc(-c2nc3ccc(Cl)cc3[nH]2)cc1)NC1CCN(Cc2ccccc2)CC1,100,92,3
CN(C)CC(O)C(O)(c1ccccc1)c1ccc(F)cc1.Cl (stereo not given),93,10,0
Cc1ccc(NC(=O)c2cn(-c3ccccc3)nc2-c2ccc(F)cc2)cc1[N+](=O)[O-],92,38,6
O=C(O)C(F)(F)F.c1ccc2[nH]c(-c3ccc(-c4ccc(CN5CCN(CCN6CCOCC6)CC5)cc4)s3)nc2c1,100,100,39
CC(C)c1ccc(CN2CCCCC(NC(=O)c3cc(-c4ccccc4F)cs3)C2)cc1.O=C(O)C(F)(F)F (stereo not given),99,84,18
Cc1ccc(/C=C/C(=O)N2CCC(CCN3CCC(c4c[nH]c5ccccc45)CC3)CC2)cc1C,94,5,50
COc1ccc2nccc(NC(=O)N3CCC(NCc4cc5ccccc5[nH]4)CC3)c2n1.O=C(O)C(=O)O,85,29,27
O=C(N[C@@H](Cc1ccccc1)[C@H](O)CNCCC(F)(F)F)c1cccc(CCC2CC2)c1,87,13,0
CC(CN(C)C)C(=O)Nc1cccc(-c2ccc(-c3nc4ccccc4[nH]3)cc2)c1 (stereo not given),98,25,1
COc1ccc2nccc([C@@H](O)CN3CCC(NCc4cc5cccc(OC)c5o4)CC3)c2c1.O=C(O)C(=O)O,99,81,10
Cc1ccccc1C1CCN(C2CCC(NC(=O)c3ccc(-c4ccccc4F)o3)CC2)CC1 (stereo not given),99,66,42
CCOC(=O)c1cnc2c(OC)cc(OC)c(Cl)c2c1Nc1cccc(C)c1,95,20,0
FC(F)(F)c1ccc2nccc(NCc3ccccc3)c2c1,93,56,18
Cc1cc(OCCN2CCCCC2)ccc1NC(=O)c1cccc2c(=O)n(Cc3ccc(Cl)cc3)cnc12,88,56,100
CCCOc1ccc(C(=O)Nc2nonc2-c2ccc(OC)c(OC)c2)cc1,99,97,0
CCOC(=O)[C@H](Cc1cc([N+](=O)[O-])c(Oc2ccc(OC)c(Cc3ccc(OC)c(C(C)C)c3)c2)c([N+](=O)[O-])c1)NC(=O)C(F)(F)F,94,0,5
O=C(Nc1ccc(Cn2nc(Cl)c(N3CCCNCC3)cc2=O)cc1)c1ccc(-c2ccccc2)cc1.O=C(O)C(F)(F)F,87,35,93
Cc1cc(N2CC=CCC2)nc(NC(=N)Nc2ccc(Cl)cc2)n1,100,78,0
CCOC(=O)c1ccc(NC(=O)Nc2cccc(-c3ccc(-c4nc5cc(C(F)(F)F)ccc5[nH]4)cc3)c2)cc1,100,99,62
COc1ccc(NC(=O)[C@H](CC(C)C)Nc2ccnc(NCCc3ccc(F)cc3)n2)cc1.O=C(O)C(F)(F)F,86,22,0
COc1cccc(Nc2nccc(NCC(O)c3cccc(C(F)(F)F)c3)n2)c1 (stereo not given),96,27,6
Cc1cccc2nc(-c3ccc(-c4ccc(NC(=O)Nc5ccc(Cl)cc5)cc4)s3)[nH]c12,100,100,78
COc1cc2nc(N3CCC(CNC(=O)c4ccc(NC(=O)c5ccc(Cl)cc5)cc4)CC3)nc(N)c2cc1OC,100,100,98
